# Compound activity (PubChem BioAssay)
# p53null 32C kill: qHTS Screen for Compounds that Selectively Target Cancer Cells with p53 Mutations: Cytotoxicity of p53 Null Cells at the Permissive Temperature. H1299-neo p53 null cells, ATP luminescence, 24 h, 32C. Potency, µM (doses to about 46.1 µM), hits mostly cytotoxic. 55,000 tested, 0.62% active; note: nearly all actives have a fitted effect of over 55% in size
#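 Luminescent ATP readout gave cell viability of p53-null H1299-neo cells after a 24 h compound exposure at the permissive 32C. Titrations ran up to 46 uM, and AC50s were fitted with the standard Hill equation.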
# OvCa metastasis: Primary qHTS assay for Inhibitors of ovarian cancer metastasis using an organotypic tumor microenvironment (TME) model; SKOV3ip1-GFP adhesion/invasion on 3D omental model, fluorescence; 46,000 tested, 0.1% active; AID 1963576, 2024; Potency, µM (series often up to 45.8 µM), actives largely listed as inhibitors; note: nearly all actives have a fitted effect of over 65% in size
#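 Primary human omental fibroblast/mesothelial 3D culture pre-formed 48 h. SKOV3ip1-GFP cells added with compounds (0.36-46 umol/L), incubated 2 h RT/16 h 37 C, fixed; GFP cells quantified at 488/509 nm.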
# PMP22 txn: Cell-based coincidence reporter assay to measure PMP22 gene transcription in S16 Pmp22-F2sN cells - Primary screen; S16 Pmp22-F2sN Schwann cells, FLuc/NLuc coincidence luminescence, 24 h; Potency, µM (titrated, usually from 57.5 µM), hits mostly inhibitors; 43,000 tested, 2% active; active = clear falling dose curves in both reporters; inconclusive = both reporters move, but less clearly or upward; inactive = either reporter flat; the % is the NLuc reporter signal
#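 S16(c9) Schwann cells with FLuc/NLuc coincidence reporter in the Pmp22 3' UTR; compounds pin-transferred, 24 h at 37C. Dual-luciferase read: FLuc first, then NLuc after Stop&Glo, each 10 min at room temperature.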
# p53null 39C tox: qHTS Screen for Compounds that Selectively Target Cancer Cells with p53 Mutations: Cytotoxicity of p53 Null Cells at the Nonpermissive Temperature. H1299 p53-null (neo) cells, 39C, ATPlite viability, 24 h. 55,000 tested, 0.97% active. Potency, µM (series often up to 46.1 µM), most hits filed as cytotoxic; note: nearly all actives have a fitted effect of over 50% in size
#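 Luminescent ATP signal reported cell survival after H1299 lines (neo, p53 null; or p53 A138V) received up to 46 uM compound and 24 hr incubation at 39C.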
# S16 viability: Cell viability qHTS assay in S16 Pmp22-F2sN cells; S16 Pmp22-F2sN Schwann cells (luciferase reporters placed in the Pmp22 gene) viability, CellTiter-Glo, 24 h; Potency, µM (series often up to 57.5 µM), hits mostly cytotoxic; 43,000 tested, 0.48% active; AID 1508642, 2021; note: nearly all actives have a fitted effect of over 65% in size
#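 Seed 500-1,000 S16 Pmp22-F2sN cells per well in phenol-red-free DMEM with 10% heat-inactivated FBS; pin-add 23 nL compound; incubate 24 h at 37C; add CellTiter-Glo, wait 15 min protected from light; read luminescence.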
# mTORC1 inh: Acumen qHTS Assay for Inhibitors of the mTORC1 Signaling Pathway in MEF (Tsc2-/-, p53-/-) Cells: Sytravon. Tsc2-/- p53-/- MEF, phospho-rpS6 immunofluorescence/PI, 24 h. AID 493208, 2011. 44,000 tested, 0.78% active. Potency, µM (doses to about 38.3 µM), hits mostly inhibitors; note: nearly all actives have a fitted effect of over 50% in size
#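 Readout is phospho-S6 Alexa 488 signal normalized to PI per well, reported as % active cells with thresholds set from rapamycin (7.5 nM) and DMSO controls. Cells: Tsc2-/-, p53-/- MEFs, 24 hrs compound at 37 C; PI cell number serves as viability.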
# A number is an active result; . = inactive; ? = inconclusive; / = no result shown. Compounds with a hit are over-represented: about 3.1% of the library has one in this group of screens. Unless noted, calls come from the whole dose curve; as a rule, active = well fitted curve in the direction sought with a large enough effect; inconclusive = small, poorly fitted or top-dose-only effect, or another doubt; inactive = no such curve, though single readings can be large; an effect the other way counts as inactive or inconclusive.
SMILES,p53null 32C kill,OvCa metastasis,PMP22 txn,p53null 39C tox,S16 viability,mTORC1 inh
COCc1nn2cc(-c3ccc(C)cc3)nc2s1,10µM,.,?,10µM,.,.
O=C(Nc1ccc2nn(-c3ccccc3)nc2c1)c1ccco1,.,/,/,.,/,/
COc1cccc([C@@H](C)NCCCc2ccccc2Cl)c1,/,.,/,/,/,/
CCN1CCOC(=O)C1CC(=O)Nc1cc(C)cc(C)c1 (configuration not stated),/,.,?,/,?,10µM
COc1ccc(NC(=O)CSc2nnc(-c3ccc(C)cc3)o2)cc1,.,.,.,.,.,.
O=C(CSCc1cc(=O)c2ccccc2[nH]1)Nc1cccc(C(F)(F)F)c1,.,.,.,.,.,.
CCOc1ccc(-c2cn3nc(CC(C)C)sc3n2)cc1,?,.,.,?,.,.
O=C(NCCCN1CCN(c2ccccc2F)CC1)C1COc2ccccc2C1 (configuration not stated),.,.,.,.,.,.
Cc1cccc(C(=O)Nc2nc3c(s2)CCCC3)c1,13µM,.,.,13µM,.,.
COc1ccc(OC)c2sc(N3CCN(C(=O)C(C)(C)C)CC3)nc12,13µM,.,.,11µM,.,.
CCn1cnc2cc(NC(=O)c3ccco3)ccc21,10µM,/,/,12.6µM,/,/
CCCCCCCCCCCCCC(=O)N[C@H](CO)[C@H](O)c1ccc([N+](=O)[O-])cc1,/,.,/,/,/,/
COc1ccc2nc(NC(=O)c3nc(S(=O)(=O)Cc4ccccc4F)ncc3Cl)sc2c1,.,7.1µM,4.8µM,.,3.5µM,15µM
COc1ccc2nc(NC(=O)c3nc(S(=O)(=O)Cc4ccccc4)ncc3Cl)sc2c1,.,?,3µM,?,5.6µM,9.3µM
CC[C@H](CC[C@@H](C)[C@H]1CC[C@H]2[C@@H]3CC=C4C[C@@H](O)CC[C@]4(C)[C@@H]3CC[C@]12C)C(C)C,/,.,/,/,/,/
CCc1cccc(CC)c1NC(=O)N1Cc2[nH]nc(NC(=O)c3ccc(N4CCN(C)CC4)cc3)c2C1,/,.,/,/,/,/
NCc1c[nH]c(=S)n1[C@H]1CCc2c(F)cc(F)cc2C1,/,.,/,/,/,/
Cc1ccccc1CN1C(=O)C(O)(c2c[nH]c3ccccc23)c2cc(Cl)ccc21 (configuration not stated),?,.,?,?,.,?
Cc1c(C(=O)OCc2ccccc2)[nH]c2c1C(=O)CC(c1ccc(Cl)cc1)C2 (configuration not stated),.,.,?,.,.,?
COc1ccc(S(=O)(=O)Nc2cccc(-c3ccc(N4CCCC4)nn3)c2)cc1OC,.,.,/,.,/,.
CN1CCc2c(sc3c2C(=O)NC(c2ccc(C(C)(C)C)cc2)N3)C1 (configuration not stated),.,.,?,.,14µM,.
Cc1nnc(NC(=O)c2nc(S(=O)(=O)Cc3ccccc3)ncc2Cl)s1,?,?,13µM,?,5µM,?
Cc1cccc(N2CCN(CCNC(=O)Nc3ccc(Cl)cc3)CC2)c1C,?,?,?,?,?,18µM
Cc1cnc(-c2cc(N3CCN(C(=O)CCS(C)(=O)=O)CC3)ncc2Cl)c(C)c1,/,.,/,/,/,/
CCOc1ccc(Cc2cc([C@@H]3O[C@H](CO)[C@@H](O)[C@H](O)[C@@H]3O)ccc2Cl)cc1,/,.,/,/,/,/
SMILES,p53null 32C kill,OvCa metastasis,PMP22 txn,p53null 39C tox,S16 viability,mTORC1 inh
Cc1ccc(Nc2c(-c3c[nH]c4ccccc34)nc3ccccn23)cc1,.,.,?,14.1µM,.,?
O=C1c2[nH]nc(-c3ccccc3O)c2C(c2ccc(Cl)cc2)N1CCc1ccccc1 (configuration not stated),.,.,?,25.1µM,.,16.5µM
COc1ccccc1NC(=O)CSc1nnc(-c2ccccc2C)o1,?,.,.,4µM,.,.
Cc1ccc2occ(CC(=O)Nc3ccc(Cl)c(C(F)(F)F)c3)c2c1,.,.,?,16µM,?,12µM
CCn1cc(C(=O)NCCc2ccc(C)cc2)c(=O)c2cc(S(=O)(=O)N3CCCCC3)ccc21,.,.,.,.,.,.
COc1ccc2[nH]cc(CCNC(=O)Nc3cc(C)cc(C)c3)c2c1,.,.,.,20µM,.,.
Cc1ccc(CNC(=O)CN2C(=O)CSc3ccc(S(=O)(=O)N4CCCC4)cc32)cc1,.,.,.,13µM,.,.
N#Cc1c(C(F)(F)F)cc(-c2cccs2)nc1SCC(=O)Nc1cccc(Br)c1,.,.,.,?,.,11.7µM
COC(=O)c1c(SCC(=O)Nc2cccc(C(F)(F)F)c2)[nH]c2ccccc2c1=O,?,.,.,3.2µM,?,.
CCOC(=O)c1cc2c(=O)n3ccccc3nc2n(Cc2ccco2)c1=NC(=O)c1c(F)cccc1Cl,.,.,15µM,.,?,.
CCN(c1ccccc1)S(=O)(=O)c1nnc(NC(=O)c2ccco2)s1,?,.,.,1µM,.,.
CN(CC(=O)N(Cc1ccc(C2CCCCC2)cc1)c1ccc(C(=O)O)c(O)c1)S(=O)(=O)c1c(F)c(F)c(F)c(F)c1F,/,.,/,/,/,/
CC(C)OC(=O)C1=CN(C(=O)c2ccc(F)c(F)c2)CC(C)(C)c2c1[nH]c1ccccc21,/,.,/,/,/,/
O=C(Nc1ccc(F)c(C(F)(F)F)c1)Nc1nnc(-c2ccncc2)s1,/,.,/,/,/,/
COc1cc(NS(=O)(=O)c2ccc(-c3cc(C)no3)cc2)cc(OC)c1,.,.,3.35µM,.,?,?
O=C(NCCCN1CCN(c2ccccc2F)CC1)c1cc2c(s1)-c1ccccc1OC2,.,?,?,31.6µM,.,?
Cc1cccc(CCNC(=O)c2ccc3c(c2)nc2n3CCOC2)c1,?,.,.,?,.,.
